Screening results (PubChem BioAssay)
MITF inh = MITF inhibitors, primary screen, biochemical, AlphaScreen, human; Microphthalmia-associated transcription factor (Homo sapiens), O75030; AlphaScreen MITF homodimerization, bead proximity signal; inhibition, % at 2.6 µM; 650,000 tested, 0.91% active; AID 1259374, 2018; in the data active = inhibition above about 50%;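 also: 0% = vehicle wells with protein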
TEAD-YAP inh = TEAD-YAP interaction inhibition, primary screen, TEAD-YAP interaction inhibitor project, luminescence, HEK-TIYL cells; TEAD-Gal4/YAP UAS-luciferase luminescence; inhibition, % at 9.12 µM; 640,000 tested, 1.4% active; AID 1259422, 2018; in the data active = inhibition above about 32%;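 also: 0% = median of test compound wells and 100% = reference inhibitor wells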
FBW7 activator = FBW7 E3 ligase activators, primary screen, biochemical, AlphaScreen, human; AID 1259310, 2017; 650,000 tested, 0.13% active; F-box/WD repeat-containing protein 7 (Homo sapiens), Q969H0; AlphaScreen FBW7–phospho-cyclin E peptide binding, activator screen; normalized activity (activation), % at 26.1 µM; in the data active = normalized activity above about 1.9%;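 also: purified mutant Fbw7 with reduced substrate affinity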
Target sequence (Q969H0 whole entry, looked up): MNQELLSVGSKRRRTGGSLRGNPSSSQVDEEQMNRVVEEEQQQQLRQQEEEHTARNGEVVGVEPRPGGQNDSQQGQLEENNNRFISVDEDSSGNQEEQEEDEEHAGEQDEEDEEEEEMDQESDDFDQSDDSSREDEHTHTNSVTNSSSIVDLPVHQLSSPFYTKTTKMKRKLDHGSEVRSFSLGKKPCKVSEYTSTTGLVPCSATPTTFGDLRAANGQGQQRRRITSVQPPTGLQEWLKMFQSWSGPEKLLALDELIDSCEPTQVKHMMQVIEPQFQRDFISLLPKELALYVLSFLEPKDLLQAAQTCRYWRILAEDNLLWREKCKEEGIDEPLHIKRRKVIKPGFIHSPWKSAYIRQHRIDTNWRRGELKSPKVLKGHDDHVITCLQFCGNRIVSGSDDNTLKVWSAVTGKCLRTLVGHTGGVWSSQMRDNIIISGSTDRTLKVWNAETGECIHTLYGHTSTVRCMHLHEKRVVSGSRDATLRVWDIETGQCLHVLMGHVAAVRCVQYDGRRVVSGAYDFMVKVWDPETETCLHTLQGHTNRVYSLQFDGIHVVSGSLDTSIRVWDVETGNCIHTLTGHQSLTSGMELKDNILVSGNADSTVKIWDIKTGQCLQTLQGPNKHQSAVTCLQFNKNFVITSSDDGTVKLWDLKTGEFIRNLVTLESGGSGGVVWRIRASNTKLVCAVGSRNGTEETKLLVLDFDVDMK
GPR151 ag = activators of human GPR151, primary screen, cell-based, PathHunter beta-arrestin, luminescence; activation, % at 11.2 µM; 650,000 tested, 1% active; PathHunter beta-arrestin GPR151 cells; AID 1508602, 2020; G-protein coupled receptor 151 (Homo sapiens), Q8TDV0; in the data active = activation above about 4.9%;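 also: 0% = median of compound wells and 100% = cells with positive control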
Numbers without * were called inactive. A selection: hits, their analogues and other compounds. The true share with any hit is near 3.5%.

SMILES | MITF inh | TEAD-YAP inh | FBW7 activator | GPR151 ag
Cc1nc(SCc2ccc(Br)cc2)n[nH]1 | 15 | 33* | 0 | 0
O=c1cc2oc3cc(O)c(O)cc3c(-c3ccccc3[N+](=O)[O-])c-2cc1O | 114* | 6 | 0 | -1
CCOC(=O)N1CCN(C(=O)CN2CCC(COCc3ccccc3)CC2)CC1 | 12 | 7 | 0 | 0
CCN(CC)c1ccc2cc(N3C(=O)CCC3=O)c(=O)oc2c1 | 8 | 62* | 0 | 1
COc1cc(C2CC(c3ccc(Cl)cc3)Nc3ncnn32)cc(OC)c1OC (centres undefined) | 6 | 54* | 0 | 4
COc1cc(CNc2ncn[nH]2)cc(Cl)c1OC | -5 | -2 | 0 | 2
CCOC(=O)CNS(=O)(=O)c1cc(-c2nnc(Nc3ccc(Cl)c(Cl)c3)c3ccccc23)ccc1C | 6 | 1 | 2.2* | 0
Clc1ccc(-n2ncc3c(N4CCCCCC4)ncnc32)cc1 | -6 | 90* | 0 | 4
O=C(COc1ccccc1Cl)Nc1cc([N+](=O)[O-])ccc1O | -24 | 69* | 0 | 0
COCCOC(=O)c1[nH]c2c(c1C)C(=O)CC(c1ccccc1Cl)C2 (centres undefined) | 3 | 40* | 0 | 0
CCCNc1nc(-c2ccc(OC)nc2)nc2c1ncn2-c1ccsc1 | 7 | 51* | 1 | 1
O=C(Nc1ccc(Cl)cc1)Oc1ccc([N+](=O)[O-])cc1 | 8 | -25 | 0 | -1
Cc1cc(N2CCN(c3ccccc3)CC2)nc(NCc2ccccc2)n1 | 3 | 12 | 0 | 0
CCOC(=O)C1=C(C)NC(C)=C(C(=O)OCC)C1c1ccccc1F | 17 | 5 | 2.1* | -1
CC(C)OC(=O)C(=O)/C=C(\Nc1ccc(N(C)C)cc1)c1ccccc1 | 14 | -18 | 0 | -1
CCCNc1nc(N2CCCC2CO)nc2c1ncn2-c1ccccc1 (centres undefined) | 8 | 37* | 0 | 2
COc1ccc(C(CC(=O)NC2CCCCC2C)NS(=O)(=O)c2ccc(OC)cc2)cc1 (centres undefined) | 5 | -9 | 0 | -2
Oc1ccccc1/C=N\Nc1nc2ccccc2o1 | 22 | 52* | 0 | -3
O=C(Nc1ccccc1Cl)c1cc([N+](=O)[O-])ccc1O | 23 | 60* | 1 | -6
Cc1cc(C)c2c(-n3cccc3)c(C(=O)N3CCN(C)CC3)sc2n1 | 9 | 2 | 0 | 1
N#CCCN(C(=O)CCl)c1ccccc1F | 13 | 46* | 0 | -2
CCOC(=O)c1[nH]c(C)c(CNc2cc(OC)ccc2OC)c1C | 12 | 50* | 0 | 0
Cc1c(C(=O)N/N=C/c2cccc(OC(=O)N3CCOCC3)c2)nnn1-c1nonc1N | -17 | 7 | 0 | 1
O=C(Nc1ccc2c(c1)OCCO2)c1ccc(F)cc1 | -15 | 43* | 0 | -6
O=C1C(Cl)=C(Nc2ccccc2O)C(=O)N1c1ccccc1 | 9 | -28 | 0 | 0
SMILES | MITF inh | TEAD-YAP inh | FBW7 activator | GPR151 ag
CN(C)c1cc(F)cc(-c2ccnc(Nc3ccc(-n4cnc(N5CCC(O)CC5)n4)cc3)n2)c1 | -9 | 65* | 0 | 3
CS(=O)(=O)N1CCN(Cc2ccccc2)CC1 | 4 | -5 | 0 | -1
COC(=O)C1=CN(c2ccc(Br)cc2)C=C(C(=O)OC)C1c1ccccc1 | -5 | 6 | 0 | 0
Cc1nc(N/N=C/c2ccc3c(c2)OCO3)sc1C | -15 | -31 | 0 | 3
COC(=O)C(C)NS(=O)(=O)c1ccc(Cl)cc1 (centres undefined) | -3 | 0 | 0 | -1
CCOc1ccc(-n2c(SCC(=O)Nc3ccccc3C)nc3sc4c(c3c2=O)CCCC4)cc1 | -1 | 1 | 0 | 3
O=C(CN1CCC(N2CCCCC2)CC1)Nc1ccc2c(c1)OCCO2 | 7 | -6 | 0 | 2
c1nc2nc3c(c(Nc4ccc5c(c4)OCCO5)n2n1)CCC3 | -7 | 40* | 0 | 1
NC(=O)c1oc2ccccc2c1NC(=O)CCSc1ccc(F)cc1 | 3 | 29 | 0 | 0
COc1ccc(OC(=O)c2cccc(Br)c2)cc1 | 19 | -4 | 0 | 1
O=C(c1cc([N+](=O)[O-])ccc1N1CCCCC1)N1CCN(c2ccccc2)CC1 | -1 | 48* | 0 | 1
C=CCN(CC=C)CCOc1ccccc1OC(C)C | 35 | -5 | 0 | 2
CCN1CCC(Oc2ccc(-c3ccc(COC)cc3)cc2)CC1 | 7 | -30 | 0 | 4
O=[N+]([O-])c1ccc(N2CCCC2)cc1N1CCc2ccccc2C1 | -12 | 73* | 0 | 0
Cc1cc(NCCc2ccc(O)cc2)nc(Nc2ccc(N3CCOCC3)cc2)n1 | 26 | 62* | 0 | 2
C=CCOC(=O)C1=C(C)NC2=C(C(=O)CCC2)C1c1cc(OC)c(OC)cc1[N+](=O)[O-] (centres undefined) | 10 | 32* | -1 | 2
CC(C)OCCCNC(=O)c1cc(-c2cccs2)nc2ccccc12 | -1 | 36* | 0 | 0
CN(c1ccc(Br)cc1)S(=O)(=O)c1ccc2c(c1)oc(=O)n2C | 9 | 34* | 0 | 1
Cc1ccc2c(C)nc(N3CCCC(NCC(C)(C)CO)CC3)nc2c1 (centres undefined) | 2 | 2 | 0 | 2
COc1ccc(/C=C/C(=O)Nc2ccccc2C(=O)O)cc1OC | 1 | 84* | 0 | -11
CCOC(=O)c1cc2c(=O)n3ccccc3nc2n(CC(C)C)c1=NC(C)=O | -3 | 2 | 0 | 1
CCOC(=O)c1ccc(NC(=O)c2cccc(Oc3ccccc3)c2)cc1 | -7 | 48* | 0 | 1
COc1ccc(-c2cc(C(=O)N3CCN(c4ccccc4OC)CC3)c3ccccc3n2)cc1 | -12 | 41* | 0 | 1
COC(=O)C1=CN(Cc2ccc(F)cc2)C=C(C(=O)OC)C1c1ccccc1Cl | -1 | -4 | 2 | 0
CC(C)(C)c1cc(-c2nc3ccccc3[nH]2)n[nH]1 | -2 | 96* | 0 | -10
SMILES | MITF inh | TEAD-YAP inh | FBW7 activator | GPR151 ag
Oc1cccc(C(Nc2nccs2)c2ccc3cccnc3c2O)c1 (centres undefined) | 69* | 73* | -1 | 0
Cc1cc(C)cc(N(C(C)C(N)=O)S(C)(=O)=O)c1 (centres undefined) | -16 | -4 | 0 | 5
COc1cccc(CNC(=O)CCCCCn2c(=S)[nH]c3cc4c(cc3c2=O)OCO4)c1 | 6 | 5 | 1 | -2
COc1ccccc1-n1c(SCC(=O)Nc2nc(C)cs2)nnc1-c1ccncc1 | -7 | 51* | 0 | 1
COc1ccc(CC2(CCC(=O)NCc3ccc(C(F)(F)F)cc3)CCC(=O)N2)cc1 (centres undefined) | 6 | 6 | 0 | 1
Cn1cc(-c2nc(Nc3ccc(-n4cnc(N5CCOCC5)n4)cc3)ncc2F)cn1 | -4 | 22 | 0 | -1
CCc1ccc(C2CC(=O)NC(SCC(=O)OC(C)C)=C2C#N)cc1 (centres undefined) | 13 | 3 | 0 | 1
NS(=O)(=O)c1cccc(Nc2nccc(-c3ccccc3)n2)c1 | 4 | 91* | 0 | -1
